Laboratory results: PubChem BioAssay (NCATS)
“And” between values parts separate entries of the source, which are not always exact repeats. Equal entries are not always repeated. Inconclusive results are not listed. The source made the active and inactive calls. Unless noted, calls follow the shape of the dose curve; as a rule, active = well fitted curve in the direction sought with a large enough effect; inconclusive = small, poorly fitted or top-dose-only effect, or another doubt; inactive = no such curve, though single readings can be large; an effect the other way counts as inactive or inconclusive.

Columns and labels:
[1] = Cell Viability - SK-N-SH (AID 435; calls by dose curve; also: potency is read from the fitted curve at half-maximal effect); conditions: SK-N-SH neuroblastoma cell viability qHTS
Summary of the method: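 SK-N-SH human neuroblastoma cells (1500/well) were exposed to compounds in complete medium for 40 h at 37 °C, and intracellular ATP was then measured by CellTiter-Glo luminescence. AC50 was taken from Hill fits, normalized to DMSO and 100 uM tamoxifen.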

[2] = Cell Viability - LYMP2-001 (AID 921); also: nearly all actives have a fitted effect of over 70% in size; also: potency is read from the fitted curve at half-maximal effect
Summary of the method: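 Human lymphoblastoid cells (Coriell), 2500 per well, were preincubated 5 hr at 37 C, then exposed to compounds in complete medium for 24 hr at 37 C. Cellular ATP was read by CellTiter-Glo luminescence; AC50 from Hill fits of concentration-response data.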

[3] = MultiTox-Fluor Cytotoxicity Assay - LYMP1-001 - Live Cells (AID 947);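 also: 0% = DMSO only and full inhibition = tetraoctylammonium bromide control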
[4] = MultiTox-Fluor Cytotoxicity Assay - LYMP1-002 - Dead Cells (AID 960);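 also: 0% = DMSO and 100% = tetraoctylammonium bromide; nearly all actives have a fitted effect of over 60% in size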
Summary of the method: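 Dead-cell fluorescence (Ex/Em 485/520) after 16 h compound exposure at 37 C of LYMP1-002 lymphoblastoid cells in complete medium; AC50 by Hill equation, with data scaled between DMSO and 15 uM tetraoctylammonium bromide.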

[5] = Cell Viability - LYMP2-005 (AID 967); also: potency is read from the fitted curve at half-maximal effect
Summary of the method: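 CellTiter-Glo luminescence (cellular ATP) read-out; LYMP2-005 lymphoblastoid cells, 2500/well, 5 h pre-incubation, then 24 h compound exposure at 37 C in complete medium. Tetraoctylammonium bromide positive control; AC50 by standard Hill fit.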

[6] = Cell Viability - LYMP2-009 (AID 968); also: nearly all actives have a fitted effect of over 55% in size; also: potency is read from the fitted curve at half-maximal effect
[7] = Cell Viability - LYMP2-015 (AID 971); also: nearly all actives have a fitted effect of over 55% in size; also: potency is read from the fitted curve at half-maximal effect
Summary of the method: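 Cytotoxicity readout: decrease in intracellular ATP (CellTiter-Glo luminescence) in 2500 LYMP2-015 lymphoblastoid cells/well after 24 h compound exposure at 37 C. Concentration-response data fitted with the standard Hill equation to give AC50.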

[8] = Cell Viability - LYMP2-017 (AID 972); also: nearly all actives have a fitted effect of over 55% in size; also: potency is read from the fitted curve at half-maximal effect; as to activity change, negative = cytotoxicity: % is scaled to controls: 0 for no effect and ±100 for the full control effect
Summary of the method: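 CellTiter-Glo luminescence (cellular ATP, 30 min RT) measured cytotoxicity after 24 hr compound treatment at 37 C. Cells were a human lymphoblastoid line, LYMP2-017, plated at 2500/well and incubated 5 hr first; concentration-response fitted with Hill equation for AC50.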

[9] = Cell Viability - LYMP2-006 (AID 978); also: nearly all actives have a fitted effect of over 60% in size; also: potency is read from the fitted curve at half-maximal effect; as to activity change, negative = cytotoxicity: % is scaled to controls: 0 for no effect and ±100 for the full control effect
Summary of the method: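 Human lymphoblastoid cells, 2500 per well, were preincubated 5 hr at 37 C, then exposed to compounds for 24 hr at 37 C in complete medium. Viability was read as intracellular ATP by CellTiter-Glo luminescence; AC50 from Hill-equation fits of qHTS concentration-response data.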

[10] = Cell Viability - LYMP2-010 (AID 981); also: nearly all actives have a fitted effect of over 55% in size; also: potency is read from the fitted curve at half-maximal effect
Summary of the method: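 CellTiter-Glo ATP luminescence measured cytotoxicity after 24 h compound exposure at 37 C. LYMP2-010 cells were seeded at 2500/well, with tetraoctylammonium bromide as control; concentration-response curves gave AC50 values by the Hill equation.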

[11] = qHTS assay for small molecule agonists of retinoid X receptor alpha signaling (AID 588544); conditions: HEK293T RXRa-UAS-bla, beta-lactamase reporter, 18 h; 530 nm emission
[12] = biological target: Thyroid hormone receptor beta (Homo sapiens) (UniProt P10828); assay: qHTS assay for small molecule agonists of thyroid hormone receptor beta signaling (AID 588545; calls by dose curve)
Summary of the method: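 Agonist activity was read as beta-lactamase CCF4 fluorescence (405 ex, 460/530 em), scaled between DMSO (0%) and 10 nM T3 (100%), then Hill-fitted for EC50 and efficacy. HEK 293 TR-UAS-bla cells in 2% charcoal/dextran FBS medium were exposed 18 h at 37 C.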

[13] = biological target: Thyroid hormone receptor beta (Homo sapiens) (UniProt P10828); assay: qHTS assay for small molecule antagonists of thyroid hormone receptor beta signaling (AID 588547; active = well fitted inhibition curve with a large enough effect in the signal ratio, with a control signal flat, not every such curve was filed as active; the % refers to the signal ratio;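 also: cells stimulated with 0.4 nM T3 agonist during compound exposure; % is scaled to controls: 0 for no effect and ±100 for the full control effect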); conditions: TR-UAS-bla HEK293, beta-lactamase ratio, antagonist mode, 18 h
Summary of the method: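 TR-UAS-bla GripTite HEK293 cells in 2% charcoal/dextran FBS medium; compounds 0.59 nM to 92 uM with T3 at 0.4nM final, 18 h at 37 C. Beta-lactamase read by CCF4 fluorescence (460/530 nm); Hill fits gave IC50 and efficacy.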

[14] = qHTS assay for small molecule disruptors of the mitochondrial membrane potential - 1 hr assay (AID 651754; calls by dose curve; also: nearly all actives have a fitted effect of over 35% in size; also: potency is read from the fitted curve at half-maximal effect)
Summary of the method: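 Mitochondrial potential in living HepG2 cells after 1 hr compound treatment at 37C was read with Mito-MPS dye added for a further 30 min. Red aggregate and green monomer fluorescence were measured; loss of potential leaves dye as cytoplasmic monomers.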

[15] = qHTS assay for small molecule disruptors of the mitochondrial membrane potential - 5 hr assay (AID 651755; calls by dose curve; also: nearly all actives have a fitted effect of over 40% in size; also: potency is read from the fitted curve at half-maximal effect)
Summary of the method: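 Read-out: ratiometric Mito-MPS fluorescence, green monomer (ex 490/em 535) vs red mitochondrial aggregate (ex 540/em 590). HepG2 cells treated 5 hr at 37C before 30 min dye loading.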

[16] = qHTS assay for small molecule agonists of the antioxidant response element (ARE) signaling pathway measured by Nrf2-dependant transcriptional activity (AID 720636; active = well fitted curve in the direction sought with a large enough effect in the repeat runs; an effect the other way counts as inactive or inconclusive; also: potency is read from the fitted curve at half-maximal effect)
Summary of the method: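 Quantitative HTS format in HepG2 cells stably expressing an ARE-luciferase reporter; 16 hr compound treatment at 37 C, luciferase signal detected with ONE-Glo.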

[17] = biological target: Nuclear receptor subfamily 1 group I member 2 (Rattus norvegicus) (UniProt Q9R1A7); assay: qHTS assay for small molecule activators of the rat pregnane X receptor (rPXR) signaling pathway (AID 651751; call rule not given here; also: 0% is about no effect); conditions: rPXR reporter cells, luciferase (One-Glo), 24 h
[18] = Cell Viability - N2a (AID 540); conditions: N2a mouse neuroblastoma cell viability; activity change, negative = cytotoxicity: at 92.2 µM (top of the series); also: nearly all actives have a fitted effect of over 45% in size; also: potency is read from the fitted curve at half-maximal effect;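 as to activity change, negative = cytotoxicity: plate controls were DMSO alone for no effect and tamoxifen control for full effect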
Summary of the method: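 CellTiter-Glo ATP luminescence, read 20 min after reagent at room temperature, reported viability following 40 h compound treatment at 37 °C. N2a mouse neuroblastoma cells seeded 1500/well; Hill equation gave AC50.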

[19] = Cell Viability - Renal Proximal Tubule (AID 545); conditions: renal proximal tubule cells viability, primary cells of rat origin; activity change, negative = cytotoxicity: at 91.7 µM (top of the series); also: nearly all actives have a fitted effect of over 40% in size; also: potency is read from the fitted curve at half-maximal effect;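 as to activity change, negative = cytotoxicity: 0% = DMSO only and -100% = 100 µM tamoxifen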
Summary of the method: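 Primary rat renal proximal tubule cells (1000/well) were treated with compounds for 40 hr at 37 °C in complete medium. Intracellular ATP was measured by CellTiter-Glo luminescence, and AC50 values came from Hill-equation fits of concentration-response data.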

[20] = Cell Viability - H-4-II-E (AID 543); also: nearly all actives have a fitted effect of over 35% in size; also: potency is read from the fitted curve at half-maximal effect
Summary of the method: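 CellTiter-Glo luminescence (intracellular ATP) measured after 40 h compound exposure at 37 °C in H-4-II-E rat hepatoma cells seeded at 1500/well. Values are AC50s fitted with the standard Hill equation.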

Chain of Nuclear receptor subfamily 1 group I member 2 (Rattus norvegicus) (Q9R1A7 whole entry, looked up): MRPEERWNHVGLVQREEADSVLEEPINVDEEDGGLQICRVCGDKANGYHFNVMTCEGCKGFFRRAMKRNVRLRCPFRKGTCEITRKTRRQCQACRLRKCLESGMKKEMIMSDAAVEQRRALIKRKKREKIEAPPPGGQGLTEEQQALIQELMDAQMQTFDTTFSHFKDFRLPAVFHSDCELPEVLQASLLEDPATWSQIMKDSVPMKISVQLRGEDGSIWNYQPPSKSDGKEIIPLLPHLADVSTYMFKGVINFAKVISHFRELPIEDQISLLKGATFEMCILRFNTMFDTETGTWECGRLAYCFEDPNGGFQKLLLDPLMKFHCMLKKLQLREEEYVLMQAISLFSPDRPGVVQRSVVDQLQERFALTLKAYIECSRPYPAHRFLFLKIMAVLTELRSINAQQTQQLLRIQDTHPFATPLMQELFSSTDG
Chain of Thyroid hormone receptor beta (Homo sapiens) (P10828 whole entry, looked up): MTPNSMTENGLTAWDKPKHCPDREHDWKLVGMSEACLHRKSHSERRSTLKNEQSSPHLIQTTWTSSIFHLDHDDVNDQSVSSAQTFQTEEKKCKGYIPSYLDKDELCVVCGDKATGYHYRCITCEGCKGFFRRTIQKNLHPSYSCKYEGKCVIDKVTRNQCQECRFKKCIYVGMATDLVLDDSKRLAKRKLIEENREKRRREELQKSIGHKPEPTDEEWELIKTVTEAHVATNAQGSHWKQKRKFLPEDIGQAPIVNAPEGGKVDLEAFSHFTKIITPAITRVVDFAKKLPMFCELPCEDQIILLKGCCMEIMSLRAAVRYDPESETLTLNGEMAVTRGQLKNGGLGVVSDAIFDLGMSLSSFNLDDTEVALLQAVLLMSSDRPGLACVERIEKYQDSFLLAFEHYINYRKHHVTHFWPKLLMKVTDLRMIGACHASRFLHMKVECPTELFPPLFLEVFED

Cc1cc2nc(N)sc2cc1C
inactive: Potency [1] > 92 µM | Potency [2] | Potency [3] | Potency [4] | Potency [5] | Potency [6] | Potency [7] | Potency [8] | Potency [9] | Potency [10] | Potency [12] | activity change % (negative = inhibition) [13] -0.19% | Potency [14] | Potency [15]
-11.8%: max response [11]

O=[N+]([O-])c1cc(N(CCO)CCO)ccc1NCCO
7.09% and -3.73%: max response [11]
inactive: Potency [2] | Potency [3] | Potency [4] | Potency [5] | Potency [6] | Potency [7] | Potency [10] | Potency [12] | activity change % (negative = inhibition) [13] 14.2% and 12% | Potency [14] | Potency [16] | max response [17] -6.76% and -5.03%

S=C(NC1CCCCC1)NC1CCCCC1
inactive: Potency [19] | Potency [2] | Potency [3] | Potency [4] | Potency [5] | Potency [6] | Potency [7] | Potency [8] | Potency [9] | Potency [10] | Potency [12] | activity change % (negative = inhibition) [13] 30% | Potency [15] | Potency [16] | max response [17] 8.83%
7.4%: max response [11]
active: Potency [18] 31.6 µM

C=C(C#N)C(=O)OCC
6.28%: max response [11]
inactive: Potency [1] > 92 µM | activity change, negative = cytotoxicity [18] -3.66% | Potency [20] | Potency [19] | Potency [2] | Potency [3] | Potency [4] | Potency [5] | Potency [6] | Potency [7] | Potency [8] | Potency [10] | Potency [12] | activity change % (negative = inhibition) [13] 4.82% | Potency [14] | Potency [15] | Potency [16] | max response [17] -1.42%

Cc1ccc(O)c(N)c1
inactive: Potency [19] | Potency [3] | Potency [4] | Potency [12] | activity change % (negative = inhibition) [13] -10.8% | max response [17] 12.1%
23.6%: max response [11]
active: Potency [2] 50.1 µM | Potency [5] 50.1 µM | Potency [8] 50.1 µM | Potency [10] 39.8 µM | Potency [14] 29.8 µM | Potency [15] 33.5 µM | Potency [16] 42.2 µM

CCOc1ccc2nc(N)sc2c1
1.63%: max response [11]
inactive: Potency [1] > 92 µM | activity change, negative = cytotoxicity [18] -2.03% | Potency [20] | Potency [19] | Potency [2] | Potency [3] | Potency [4] | Potency [5] | Potency [6] | Potency [7] | Potency [8] | Potency [9] | Potency [10] | Potency [12] | activity change % (negative = inhibition) [13] -4.05%

Brc1cc(Br)c(Oc2cc(Br)c(Br)cc2Br)cc1Br
inactive: Potency [1] > 92 µM | Potency [20] | Potency [19] | Potency [2] | Potency [3] | Potency [4] | Potency [5] | Potency [6] | Potency [7] | Potency [8] | Potency [9] | Potency [10] | Potency [12] | activity change % (negative = inhibition) [13] 17.2% | Potency [14] | Potency [15] | Potency [16] | max response [17] -2.15%

O=C(O)c1ccc([N+](=O)[O-])cc1
inactive: Potency [1] > 92 µM | activity change, negative = cytotoxicity [18] 9.32% | Potency [20] | Potency [19] | Potency [2] | Potency [3] | Potency [4] | Potency [5] | Potency [6] | Potency [7] | Potency [8] | Potency [9] | Potency [10] | Potency [12] | activity change % (negative = inhibition) [13] -4.73% | Potency [14] | Potency [15] | Potency [16] | max response [17] -2.43% and -1.7%
-0.875% and -5.25%: max response [11]

Nc1ccccc1O
inactive: Potency [1] > 92 µM | Potency [20] | Potency [19] | Potency [3] | Potency [4] | Potency [6] | Potency [8] | Potency [9] | Potency [12] | activity change % (negative = inhibition) [13] -12.3% | Potency [16]
23.5%: max response [11]
active: Potency [14] 15 µM | Potency [15] 23.7 µM

Cc1cc(-c2ccc(N=Nc3cc(S(=O)(=O)O)c4ccccc4c3N)c(C)c2)ccc1N=Nc1cc(S(=O)(=O)O)c2ccccc2c1N
inactive: Potency [3] | Potency [12] | activity change % (negative = inhibition) [13] -25.1% | Potency [16] | max response [17] -3.26%
-22%: max response [11]

O=C=Nc1ccc(Cl)c(Cl)c1
inactive: Potency [4] | Potency [5] | Potency [16]
active: Potency [18] 31.6 µM | Potency [20] 31.6 µM | Potency [14] 4.22 µM | Potency [15] 5.96 µM

O=C1OC(=O)c2ccccc21
inactive: Potency [1] > 92 µM | activity change, negative = cytotoxicity [18] -28.6% | Potency [20] | Potency [19] | Potency [2] | Potency [3] | Potency [4] | Potency [5] | Potency [7] | Potency [9] | Potency [10] | activity change % (negative = inhibition) [13] 1.82% | Potency [14] | Potency [15] | Potency [16]
-8.02%: max response [11]

CC(C)(C)C(=O)C1C(=O)c2ccccc2C1=O
active: Potency [1] 20.1 µM | activity change, negative = cytotoxicity [18] -83%
inactive: Potency [19] | Potency [2] | Potency [3] | Potency [4] | Potency [5] | Potency [6] | Potency [8] | activity change % (negative = inhibition) [13] 12.3% | Potency [14] | Potency [15] | Potency [16] | max response [17] -2.46%

O=C1c2ccccc2C(=O)C1(O)O
active: activity change, negative = cytotoxicity [18] -94.6% | Potency [19] 1.58 µM
5.07%: max response [11]
inactive: Potency [4] | Potency [6] | Potency [8] | Potency [9] | Potency [12] | activity change % (negative = inhibition) [13] -4.45% | Potency [15] | Potency [16] | max response [17] 1%

CC/C=C/C/C=C/C/C=C/CCCCCCCC(=O)OCC
active: Potency [5] 31.6 µM | Potency [6] 39.8 µM | Potency [7] 39.8 µM | Potency [8] 31.6 µM | Potency [9] 50.1 µM | Potency [10] 25.1 µM | Potency [16] 66.8 µM
inactive: Potency [1] > 92 µM | activity change, negative = cytotoxicity [18] -12.6% | Potency [20] | Potency [19] | Potency [3] | Potency [12] | Potency [14] | Potency [15] | max response [17] 2.44%
